Source: PubChem BioAssay AID641 (Vanderbilt High Throughput Screening Facility, 2007)
Screen size: about 58,000 compounds; about 3,400 (5.9%) were called active.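 Rule for the calls: active = luminescence count or its row- and column-corrected plate score outside the 99.7% band of the plate's sample wells, on either side; inactive = the rest.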 The full list was thinned out, with actives kept by preference.

Molecular target: D(1A) dopamine receptor (Homo sapiens) (UniProt P21728)
Experiment: D1 CRE-luciferase signal change, two-sided – cell-based, HEK293 D1, dopamine EC30, D1 allosteric modulator project, primary screen (AID 641)
Settings: dopamine EC30 potentiation, at 10 µM, actives deviate in either direction

Chain of D(1A) dopamine receptor (Homo sapiens) (P21728 whole entry, looked up): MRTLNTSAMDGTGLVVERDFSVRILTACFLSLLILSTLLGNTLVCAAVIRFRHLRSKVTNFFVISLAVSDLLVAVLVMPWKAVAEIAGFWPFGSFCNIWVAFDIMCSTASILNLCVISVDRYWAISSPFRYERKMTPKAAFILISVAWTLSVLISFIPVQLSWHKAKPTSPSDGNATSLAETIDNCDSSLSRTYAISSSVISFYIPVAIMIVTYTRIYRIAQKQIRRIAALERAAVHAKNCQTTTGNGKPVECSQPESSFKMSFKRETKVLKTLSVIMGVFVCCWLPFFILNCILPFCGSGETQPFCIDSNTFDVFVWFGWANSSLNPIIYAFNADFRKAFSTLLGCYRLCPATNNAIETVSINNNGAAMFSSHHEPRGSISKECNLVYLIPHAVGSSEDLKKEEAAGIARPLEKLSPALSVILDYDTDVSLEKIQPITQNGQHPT

B-score, inactive:
CCN(CC)C(=O)CSc1nnc(-c2cccc(OC)c2)o1 -0.393, COc1ccc(S(=O)(=O)N2CCOCC2)cc1C(=O)Nc1nc2ccccc2s1 -0.687, CCOc1ccc(OCC)c(NC(=O)C(NS(=O)(=O)c2ccc3c(c2)oc(=O)n3C)C(C)C)c1 (stereo unspecified) -0.175, FC(F)Oc1ccccc1C1CC(c2ccc(Br)s2)Nc2ncnn21 (stereo unspecified) 0.0618, CC1(C)CC(=O)C(C=NCCC2=CCCCC2)=C(O)C1 1.52, COc1ccc(S(=O)(=O)N(CCCN2CCCC2=O)Cc2cc3c(C)ccc(C)c3[nH]c2=O)cc1 0.354, COc1cc(-c2nc(-c3ccncc3)no2)cc(OC)c1OC 0.324, CN(CCC#N)c1ncnc2scc(-c3ccccc3)c12 1.98, COc1ccc(OC)c(Nc2nc(-c3ccc(O)c(O)c3)cs2)c1 -0.798, CCCC(=O)N(CCc1ccccc1)Cc1nc2ccccc2c(=O)[nH]1 0.0641, CCOc1ccccc1NC(=O)C1CCC(CNc2c(N3CCOCC3)c(=O)c2=O)CC1 (stereo unspecified) -0.266, CC1(C)CC(=O)C=C(NCc2ccncc2)C1 0.0608, CCOC(=O)c1ccc(Nc2cc(C)nc3nc(C)nn23)cc1 0.18, COc1cc2cc(CN(CCN3CCCC3)C(=O)Nc3ccccc3Cl)c(=O)[nH]c2cc1OC -0.557, Cn1c(SCC(=O)Nc2cccc(O)c2)nnc1-c1ccc(S(=O)(=O)N2CCOCC2)cc1 0.0252, N/C(=N\c1nc2ccccc2o1)NC(=O)C(Cc1ccccc1)N1C(=O)c2ccccc2C1=O (stereo unspecified) -0.0263, COc1cccc(N2CC(C(=O)Nc3c(C)cccc3C)CC2=O)c1 (stereo unspecified) 0.869, Cn1c(C(=O)NCCCN2CCCCC2)cc2sccc21 -0.452, Cn1c(SCc2c(F)cccc2Cl)nnc1-c1cnccn1 -0.043, CN(C)Cc1c(O)ccc2occ(C(O)c3ccccc3)c12 (stereo unspecified) 0, COc1ccc(CC(=O)Nc2ccc(-c3nnc(-c4ccccc4)o3)cc2)cc1 0.0608, CCn1nc(NC(=O)c2ccco2)c2cc3ccc(C)cc3nc21 0.36, O=C(O)Cc1ccc(NC(=O)c2cccs2)cc1 -1.14, COCCn1nnnc1C(c1cc2ccc(OC)cc2[nH]c1=O)N1CCc2ccccc2C1 (stereo unspecified) -0.278, COc1ccc(CCNC(=O)CSc2nc(C)nc3c2oc2ccccc23)cc1OC 1.41, CCOC(=O)N1CCC(NC(=O)c2cnn3ccccc23)CC1 0.314, CCOc1ccccc1N(CC(=O)Nc1ccccc1C(=O)OC)S(C)(=O)=O 0.461, Cc1ccc(C(CC(=O)O)Nc2nc(N3CCCCC3)nc(N3CCCCC3)n2)cc1 (stereo unspecified) -0.363, CCn1c(SCC(=O)Nc2nc3ccc(OC)cc3s2)nnc1-c1ccoc1C -0.00542, COc1ccc(N2CC(C)Cn3c2nc2c3c(=O)n(Cc3ccccc3F)c(=O)n2C)c(OC)c1 (stereo unspecified) 0.483, C=CCn1c(SCc2csc(C)n2)nc2scc(-c3ccc(C)o3)c2c1=O -0.492, COc1ccccc1N1CCN(Cc2ccc(OC)c3ccccc23)CC1 -0.325, COc1ccc(NC(=O)Nc2cccc3cccnc23)cc1 -0.391, CCCc1[nH]nc2c1C(C1CC=CCC1)C(C#N)=C(N)O2 (stereo unspecified) -0.104, CN(CCc1ccccn1)S(=O)(=O)c1ccc2c3c(cccc13)C(=O)N2 0.281, CCN(CC)CCN1C(=O)C(=O)/C(=C(/O)c2ccccc2)C1c1ccccc1F (stereo unspecified) 0.045, COc1ccc(C(=O)Nc2ccc3c(c2)OCO3)cc1OC 1.31, CC1(C)CC(=O)c2cc(OCC(=O)NCC3CCCO3)ccc2O1 (stereo unspecified) -0.0202, Cc1occc1C(=O)Nc1nnc(C2CCCCC2)s1 0.299, C=CCOC(=O)C1=C(C)OC(N)=C(C#N)C1c1ccc(F)cc1 (stereo unspecified) 0.241, O=C(NCCN1CCOCC1)c1ccc2c(c1)ncn2C1CCCC1 -0.956, COc1ccc(-c2nc(CS(=O)CC(=O)N3CCc4ccccc4C3)c(C)o2)cc1 (stereo unspecified) -0.182, COc1ccc(OCC(=O)N2CCOCC2)cc1 0.809, COc1ccc(/C(O)=C2/C(=O)C(=O)N(CCCN(C)C)C2c2ccccc2)cc1OC (stereo unspecified) -0.187, Cn1c(=O)n(C)c2cc(C(=O)Nc3ccc4c(c3)OCO4)ccc21 -2.3, CC(C)(CNCC(O)c1ccccc1)N1CCOCC1 (stereo unspecified) 0.153, COc1ccc(-c2nnn(CC(=O)N(CCO)C(C(=O)NC3CCCC3)c3ccc(F)cc3)n2)cc1 (stereo unspecified) -0.256, COC(=O)C1C(=O)c2c([nH]c(C(=O)OCCSC)c2C)CC1C (stereo unspecified) 0.0229, CCCCn1c(SCC(=O)NCCc2ccc(OC)c(OC)c2)nc2c1c(=O)n(C)c(=O)n2C 0.0783, CCOC(=O)c1ccn(-c2nc(-c3ccco3)cc(C(F)(F)F)n2)n1 -0.161, Cc1cccc(N2CCN(Cc3c(C)n(C)n(-c4ccccc4)c3=O)CC2)c1C -0.359, Clc1ccc(C2CC(c3cccs3)n3ncnc3N2)cc1Cl (stereo unspecified) 2.58, CCc1ccccc1N(CC(=O)NCCSCc1ccco1)S(C)(=O)=O 0.0216, Cc1ccc(S(=O)(=O)C2(S(=O)(=O)c3ccc(C)cc3)CCCC2)cc1 0.0184, COCCNC(=O)Cn1cc2c(n1)CCCCC2 -0.978, CCNc1nc(SCCOc2ccccc2)nc(N(C)C)n1 1.16, CC1(C)CC(=O)C(C=NCc2cccnc2)=C(O)C1 1.34, COc1ccc(CCN2CNc3c(c(=O)n(C)c(=O)n3C)C2)cc1OC -0.27, COC(CCN(C)C)(c1ccccc1)c1ccccc1 -0.765, COC(=O)C(C)Sc1ccc2nnc(-c3cccc(F)c3)n2n1 (stereo unspecified) 0.378, Cc1noc(C)c1S(=O)(=O)N1CCCC(C(=O)Nc2nccs2)C1 (stereo unspecified) -0.254, CCOC(=O)c1cc2ccccc2nc1C 0.135, COc1ccc(-n2nc3c(c2NC(=O)Cc2cccc(C)c2)CS(=O)C3)cc1 (stereo unspecified) 0.123, O=C(O)CSCc1nc2ccccc2s1 -0.539, O=C(Cn1cnc2c(nnn2Cc2ccc(F)cc2)c1=O)NCc1ccc2c(c1)OCO2 -1.24, Cc1cccc(NC(=O)COc2ccc(Br)cc2C)n1 0.787, CCn1c(SCC(=O)Nc2ccccc2F)nc2c(c1=O)SC(C)C2 (stereo unspecified) 0.8, CCOc1cc(C(=S)N2CCOCC2)ccc1O 0.0105, Cn1c(SCC(=O)N2CCOCC2)nnc1-c1ccc(NC(=O)c2ccccc2F)cc1 -0.459, Fc1c(F)c(C(F)(F)F)c(F)c(F)c1N1CCN(c2ccc3nnc(C(F)(F)F)n3n2)CC1 0.11, Cc1ccc(-n2ncc3c2ncn2nc(-c4ccco4)nc32)c(C)c1 0.753, O=C(c1cc(-c2cccc(O)c2)on1)N1CCc2ccccc2C1 -0.88, COC(=O)c1cc(OC)c(OC)cc1NC(=O)C1CCCO1 (stereo unspecified) 3.46, CC(C)c1nc(-c2ccccn2)no1 -0.397, Cc1ccc2c(c1)N(CC(=O)N1CCCc3ccccc31)C(=O)C(C)O2 (stereo unspecified) 1.2, Cc1cccc(OCc2nnc(SCC(=O)N3CCN(C(=O)c4ccco4)CC3)n2C)c1C -0.00929, O=C1c2cccc3cccc(c23)N1CN1CCN(c2ccccn2)CC1 -2.84, CCC(C)n1[nH]c(=O)cc1N (stereo unspecified) -0.0177, CC1CCCCN1CC(=O)NCc1ccc2c(c1)OCO2 (stereo unspecified) 0.0178

B-score, active:
C=CCn1cnc2scc(-c3ccccc3)c2c1=O 10.5, O=C(CN1C(=O)c2ccccc2S1(=O)=O)N1CCc2ccccc21 -3.68, COc1ccc(CCN(C)C(=O)C2CCCN(Cc3ccc(OC)c(OC)c3)C2)cc1OC (stereo unspecified) 5.3, COc1ccc(-c2nc(-c3ccccc3)no2)c(OC)c1 -4.54, COc1cc(NC(=O)N2CCOCC2)cc(OC)c1 4.92, Cc1ccc(C2CC(c3cccc(Br)c3)n3nc(N)nc3N2)cc1 (stereo unspecified) 9.49, CCc1ccc2oc(=O)cc(CN3CCCCC3C)c2c1 (stereo unspecified) 3.81, CCOC(=O)c1c(NC(=O)CSc2nnc(CN3CCOCC3)n2C)sc2c1CCCC2 6.03, O=C(CCN1C(=O)COc2ccccc21)NCCCN1CCN(c2ccc(F)cc2)CC1 -2.68, CC(C)c1cc(C(=O)O)on1 3.98, CCOc1ccccc1C1CC(c2ccccc2)Nc2nc(N)nn21 (stereo unspecified) 5.88, N#CCSc1nc2ccccc2c(=O)n1-c1ccccc1 7.87, O=C(NCc1ccco1)c1cnn2c(C(F)(F)F)cc(-c3ccco3)nc12 4.37, COc1nc(NCc2ccc(Cl)cc2)nc(OC)n1 6.81, CC(=O)c1c(C)c[nH]c1C -3.34, CC1CCN(c2nc3c(c(=O)[nH]c(=O)n3C)n2CCCc2ccccc2)CC1 3.73, COc1ccc(-c2nnco2)cc1OC 9.98, CCCOC(=O)c1[nH]c2c(c1C)C(=O)CC(c1cc(OC)c(OC)c(OC)c1)C2 (stereo unspecified) -3.89, CCOC(=O)c1cc(C)sc1NC(=O)C1CCC1 7.64, CC(C)C1C2=C(CC(C)(C)CC2=O)ON1c1ccccc1 (stereo unspecified) 6.74, COC(=O)Nc1ncc(CN2C(=O)c3ccccc3C2=O)s1 3.19, Cc1ccc(C2CC(c3cccc(C)c3)n3nc(N)nc3N2)cc1 (stereo unspecified) 6.52
